Measurements: PubChem BioAssay AID1159580 (chemical genetic matrix, 2015)
Where “and” joins values, the source holds several entries; their conditions need not be identical. Equal entries are not always repeated. In all, about 5,500 compounds went through this assay and about 2,000 (36%) were called active. Another 18% or so got no clear call; they are omitted. Cut-off read from the data, not from the text of the source: active = normalized growth mostly below about 0.91 (no sharp cut-off); inconclusive = no clear call, values can overlap the other calls; inactive = mostly above about 0.92. This is one part of the list.

Test: chemical genetic growth profiling, strain panel (AID 1159580);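 note: tested at 20 µM; growth read once vehicle control cultures reached saturation at 30 °C; 1 = growth at the plate median or of vehicle wells; lower values mean less growth of the strain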
Conditions: S. cerevisiae deletion strains, growth OD
[1] = locus YAL040C, strain CLN3, stronger effect = lower value
[2] = locus YER002W, strain NOP16, stronger effect = lower value
[3] = locus YGR078C, strain PAC10, stronger effect = lower value
[4] = locus YGR229C, strain SMI1, stronger effect = lower value
[5] = locus YNL175C, strain NOP13, stronger effect = lower value
[6] = locus YNL197C, strain WHI3, stronger effect = lower value
[7] = locus YNL224C, strain SQS1, stronger effect = lower value
[8] = locus YOR083W, strain WHI5 (second series), stronger effect = lower value
[9] = locus YPL241C, strain CIN2, stronger effect = lower value
[10] = locus YMR307W, strain GAS1, stronger effect = lower value
[11] = locus YNL153C, strain GIM3, stronger effect = lower value

Measured: normalized growth

NC(N)=NOCCC(N)C(=O)O (stereo unspecified)
inactive: [1] 0.988 | [2] 0.98 | [3] 0.996 | [4] 1.01 | locus YMR263W, strain SAP30, stronger effect = lower value 0.98 | [5] 0.984 | [6] 0.984 | [7] 0.999 | [8] 0.975 | [9] 0.996

CCOC(=O)C1=CC2(CC)CCCN3CCc4c(n1c1ccccc41)C32 (stereo unspecified)
inactive: [1] 1 | locus YCL061C, strain MRC1 (second series), stronger effect = lower value 1 | locus YDR150W, strain NUM1, stronger effect = lower value 1 | locus YDR363W, strain ESC2, stronger effect = lower value 1 | [2] 1.02 | [3] 0.999 | [4] 1.01 | locus YJR075W, strain HOC1, stronger effect = lower value 0.984 | [10] 1.01 | [11] 0.989 | [5] 1.03 | [6] 1.03 | [7] 1.01 | locus YNL322C, strain KRE1, stronger effect = lower value 0.983 | [8] 1.01 | locus YPL055C, strain LGE1, stronger effect = lower value 1.02 | [9] 0.997

CC[C@]12CCCN3CCc4c(n(c5ccccc45)[C@](O)(C(=O)OC)C1)[C@@H]32
inactive: locus YAL013W, strain DEP1, stronger effect = lower value 0.984 | locus YAL021C, strain ccr4, stronger effect = lower value 0.986 | locus YAL026C, strain drs2, stronger effect = lower value 0.983 | locus YAL030W, strain snc1, stronger effect = lower value 0.984 | locus YBL061C, strain skt5, stronger effect = lower value 0.979 | locus YBR009C, strain hhf1, stronger effect = lower value 0.999 | locus YBR021W, strain FUR4, stronger effect = lower value 0.998 | locus YBR023C, strain chs3, stronger effect = lower value 0.991 | locus YBR171W, strain sec66, stronger effect = lower value 0.983 | locus YBR229C, strain ROT2, stronger effect = lower value 0.951 | locus YBR231C, strain swc5, stronger effect = lower value 0.994 | locus YBR279W, strain paf1, stronger effect = lower value 0.98 | locus YCL011C, strain gbp2, stronger effect = lower value 0.985 | locus YCL016C, strain dcc1, stronger effect = lower value 0.966 | locus YCL029C, strain bik1, stronger effect = lower value 0.978 | locus YCL061C, strain MRC1, stronger effect = lower value 0.986 | locus YCL069W, strain vba3, stronger effect = lower value 0.987 | locus YCR088W, strain abp1, stronger effect = lower value 0.981 | locus YDL005C, strain med2, stronger effect = lower value 0.96 | locus YDL035C, strain GPR1, stronger effect = lower value 0.966 | locus YDL040C, strain nat1, stronger effect = lower value 0.989 | locus YDL074C, strain BRE1, stronger effect = lower value 0.991 | locus YDL101C, strain DUN1, stronger effect = lower value 0.977 | locus YDL185W, strain tfp1, stronger effect = lower value 0.964 | locus YDL192W, strain arf1, stronger effect = lower value 0.979 | locus YDR001C, strain nth1, stronger effect = lower value 0.98 | locus YDR069C, strain doa4, stronger effect = lower value 0.991 | locus YDR101C, strain arx1, stronger effect = lower value 0.964 | locus YDR137W, strain rgp1, stronger effect = lower value 0.954 | locus YDR159W, strain sac3, stronger effect = lower value 1.01 | locus YDR162C, strain NBP2, stronger effect = lower value 0.97 | locus YDR195W, strain ref2 0.952 | locus YDR297W, strain sur2, stronger effect = lower value 0.99 | locus YDR318W, strain mcm21, stronger effect = lower value 1 | locus YDR334W, strain swr1, stronger effect = lower value 0.975 | locus YDR335W, strain msn5, stronger effect = lower value 0.979 | locus YDR388W, stronger effect = lower value 0.978 | locus YDR392W, strain spt3, stronger effect = lower value 0.946 | locus YDR502C, strain sam2, stronger effect = lower value 0.978 | locus YEL003W, strain gim4, stronger effect = lower value 0.984 | locus YEL037C, strain rad23, stronger effect = lower value 0.979 | locus YEL061C, strain CIN8 (second series), stronger effect = lower value 0.986 | locus YEL061C, strain CIN8, stronger effect = lower value 0.982 | locus YER015W, strain faa2, stronger effect = lower value 0.985 | locus YER016W, strain bim1, stronger effect = lower value 0.969 | locus YER110C, stronger effect = lower value 0.979 | locus YER111C, strain swi4, stronger effect = lower value 0.978 | locus YER155C, strain BEM2 (second series), stronger effect = lower value 0.958 | locus YER155C, strain BEM2, stronger effect = lower value 0.995 | locus YER167W, strain BCK2, stronger effect = lower value 0.996 | locus YFR010W, strain ubp6, stronger effect = lower value 0.998 | locus YGL078C, strain dbp3, stronger effect = lower value 0.997 | locus YGL086W, strain mad1, stronger effect = lower value 0.977 | locus YGL167C, strain pmr1, stronger effect = lower value 0.979 | locus YGL173C, strain kem1, stronger effect = lower value 0.984 | locus YGL227W, strain vid30, stronger effect = lower value 0.981 | locus YGL240W, strain doc1, stronger effect = lower value 1.02 | locus YGL248W, strain PDE1, stronger effect = lower value 0.993 | locus YGL253W, strain hxk2, stronger effect = lower value 0.981 | [3] 0.982 | locus YGR135W, strain pre9, stronger effect = lower value 1.04 | locus YGR252W, strain gcn5, stronger effect = lower value 1.07 | locus YHR013C, strain ard1, stronger effect = lower value 0.953 | locus YHR027C, strain rpn1, stronger effect = lower value 0.991 | locus YHR030C, strain SLT2, stronger effect = lower value 0.992 and 0.98 | locus YHR079C, strain IRE1 (second series), stronger effect = lower value 0.961 | locus YHR079C, strain IRE1, stronger effect = lower value 0.964 | locus YHR094C, strain hxt1, stronger effect = lower value 0.981 | locus YHR129C, strain ARP1, stronger effect = lower value 0.988 | locus YHR142W, strain chs7, stronger effect = lower value 0.964 | locus YHR200W, strain rpn10, stronger effect = lower value 0.971 | locus YIL066C, strain RNR3, stronger effect = lower value 0.977 | locus YIL073C, strain SPO22, stronger effect = lower value 0.965 | locus YIL125W, strain kgd1, stronger effect = lower value 0.988 | locus YIR030C, strain dcg1, stronger effect = lower value 0.99 | locus YJL092W, strain hpr5, stronger effect = lower value 0.993 | locus YJL095W, strain BCK1 (second series), stronger effect = lower value 0.973 | locus YJL095W, strain BCK1, stronger effect = lower value 1.01 and 0.994 | locus YJL115W, strain asf1, stronger effect = lower value 1 | locus YJL129C, strain trk1, stronger effect = lower value 0.974 | locus YJL134W, strain LCB3, stronger effect = lower value 0.99 | locus YJL154C, strain vps35, stronger effect = lower value 0.968 | locus YJL164C, strain tpk1, stronger effect = lower value 0.997 | locus YJL166W, strain qcr8, stronger effect = lower value 1.01 | locus YJL168C, strain set2, stronger effect = lower value 0.984 | locus YJL187C, strain SWE1 (second series), stronger effect = lower value 0.979 | locus YJL187C, strain SWE1, stronger effect = lower value 0.985 | locus YJR043C, strain POL32, stronger effect = lower value 0.977 | locus YJR066W, strain TOR1, stronger effect = lower value 0.925 | locus YKL009W, strain mrt4, stronger effect = lower value 0.985 | locus YKL068W, stronger effect = lower value 0.987 | locus YKL085W, strain MDH1 (second series), stronger effect = lower value 0.997 | locus YKL085W, strain MDH1, stronger effect = lower value 0.997 | locus YKL160W, strain elf1, stronger effect = lower value 0.962 | locus YKR001C, strain vps1, stronger effect = lower value 0.977 | locus YKR026C, strain gcn3, stronger effect = lower value 0.988 | locus YKR091W, strain srl3, stronger effect = lower value 0.982 | locus YLL001W, strain dnm1, stronger effect = lower value 0.986 | locus YLL026W, stronger effect = lower value 1 | locus YLL041C, strain sdh2, stronger effect = lower value 0.987 | locus YLR027C, strain aat2, stronger effect = lower value 0.989 | locus YLR039C, strain RIC1, stronger effect = lower value 1.03 | locus YLR058C, strain SHM2, stronger effect = lower value 0.976 | locus YLR102C, strain apc9, stronger effect = lower value 0.982 | locus YLR113W, strain HOG1, stronger effect = lower value 0.976 | locus YLR221C, strain rsa3, stronger effect = lower value 1 | locus YLR258W, strain gsy2, stronger effect = lower value 0.964 | locus YLR262C, strain YPT6 (second series), stronger effect = lower value 0.977 | locus YLR262C, strain YPT6, stronger effect = lower value 0.912 | locus YLR268W, strain sec22, stronger effect = lower value 0.963 | locus YLR320W, strain mms22, stronger effect = lower value 0.995 | locus YLR330W, strain CHS5, stronger effect = lower value 0.988 | locus YLR342W, strain FKS1 (second series), stronger effect = lower value 0.997 | locus YLR342W, strain FKS1, stronger effect = lower value 0.989 | locus YLR357W, strain rsc2, stronger effect = lower value 0.953 | locus YLR370C, strain arc18, stronger effect = lower value 0.975 | locus YLR371W, strain rom2, stronger effect = lower value 0.987 | locus YLR384C, strain iki3, stronger effect = lower value 0.977 | locus YLR418C, strain cdc73, stronger effect = lower value 0.989 | locus YML016C, strain PPZ1, stronger effect = lower value 0.991 | locus YML032C, strain rad52, stronger effect = lower value 0.967 | locus YML120C, strain ndi1, stronger effect = lower value 0.99 | locus YML124C, strain tub3, stronger effect = lower value 0.989 | locus YMR058W, strain fet3, stronger effect = lower value 0.983 | locus YMR078C, strain ctf18, stronger effect = lower value 0.977 | locus YMR125W, strain sto1, stronger effect = lower value 0.98 | locus YMR129W, stronger effect = lower value 0.985 | locus YMR205C, strain PFK2, stronger effect = lower value 0.97 | locus YMR223W, strain ubp8, stronger effect = lower value 1.03 | locus YMR231W, strain pep5, stronger effect = lower value 0.982 | [10] 0.967 | locus YNL067W, strain RPL9B, stronger effect = lower value 0.987 | locus YNL071W, strain lat1, stronger effect = lower value 0.981 | locus YNL128W, strain TEP1, stronger effect = lower value 0.974 | [11] 0.994 | locus YNL183C, strain NPR1, stronger effect = lower value 0.915 | locus YNL209W, strain ssb2, stronger effect = lower value 0.988 | locus YNL233W, strain BNI4, stronger effect = lower value 0.99 | locus YNL248C, strain rpa49, stronger effect = lower value 0.99 | locus YNL250W, strain rad50, stronger effect = lower value 0.984 | locus YNL271C, strain bni1, stronger effect = lower value 0.986 | locus YNL298W, strain CLA4, stronger effect = lower value 0.987 | locus YNL307C, strain MCK1, stronger effect = lower value 0.981 | locus YNL322C, strain KRE1 (second series), stronger effect = lower value 0.969 | locus YNR049C, strain mso1, stronger effect = lower value 0.978 | locus YNR052C, strain pop2, stronger effect = lower value 0.993 | locus YOL012C, strain htz1 0.992 | locus YOL147C, strain pex11, stronger effect = lower value 0.989 | locus YOR001W, strain rrp6, stronger effect = lower value 1.02 | locus YOR061W, strain CKA2, stronger effect = lower value 0.976 | locus YOR069W, strain VPS5, stronger effect = lower value 0.992 | locus YOR070C, strain gyp1, stronger effect = lower value 0.995 | locus YOR080W, strain dia2, stronger effect = lower value 0.972 | locus YOR083W, strain WHI5, stronger effect = lower value 0.98 | locus YOR106W, strain vam3, stronger effect = lower value 0.984 | locus YOR136W, strain idh2, stronger effect = lower value 0.969 | locus YOR144C, strain elg1, stronger effect = lower value 0.984 | locus YOR184W, strain ser1, stronger effect = lower value 0.98 | locus YOR231W, strain MKK1, stronger effect = lower value 1.01 | locus YOR265W, strain rbl2, stronger effect = lower value 0.995 | locus YOR270C, strain vph1, stronger effect = lower value 0.988 | locus YOR290C, strain snf2, stronger effect = lower value 0.979 | locus YOR316C, strain cot1, stronger effect = lower value 0.968 | locus YPL051W, strain arl3, stronger effect = lower value 0.971 | locus YPL078C, strain atp4, stronger effect = lower value 0.973 | locus YPL106C, strain sse1, stronger effect = lower value 0.959 | locus YPL240C, strain hsp82, stronger effect = lower value 0.985 | [9] 0.967 | locus YPL256C, strain CLN2, stronger effect = lower value 0.984 | locus YPR119W, strain clb2, stronger effect = lower value 0.975 | locus YPR141C, strain kar3, stronger effect = lower value 0.979 | locus YPR163C, strain tif3, stronger effect = lower value 0.974 | locus YPR167C, strain met16, stronger effect = lower value 0.995 | strain wtn01, stronger effect = lower value 1
